In all, about 310,000 compounds went through this assay and about 14,000 (4.5%) showed an effect of 50% or more. Effects have a minus sign here. Shown is part of a subset that was picked to be rich in strong results.
target: human ether-à-go-go-related gene (hERG) potassium channel (human, UniProt Q12809); assay: primary screen, population patch clamp on CHO cells stably expressing hERG; higher = less effect of the substance
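Further: peak tail current of the secondary pulse compared with the same well before compound.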

human ether-à-go-go-related gene (hERG) potassium channel, sequence (Q12809 whole entry, looked up): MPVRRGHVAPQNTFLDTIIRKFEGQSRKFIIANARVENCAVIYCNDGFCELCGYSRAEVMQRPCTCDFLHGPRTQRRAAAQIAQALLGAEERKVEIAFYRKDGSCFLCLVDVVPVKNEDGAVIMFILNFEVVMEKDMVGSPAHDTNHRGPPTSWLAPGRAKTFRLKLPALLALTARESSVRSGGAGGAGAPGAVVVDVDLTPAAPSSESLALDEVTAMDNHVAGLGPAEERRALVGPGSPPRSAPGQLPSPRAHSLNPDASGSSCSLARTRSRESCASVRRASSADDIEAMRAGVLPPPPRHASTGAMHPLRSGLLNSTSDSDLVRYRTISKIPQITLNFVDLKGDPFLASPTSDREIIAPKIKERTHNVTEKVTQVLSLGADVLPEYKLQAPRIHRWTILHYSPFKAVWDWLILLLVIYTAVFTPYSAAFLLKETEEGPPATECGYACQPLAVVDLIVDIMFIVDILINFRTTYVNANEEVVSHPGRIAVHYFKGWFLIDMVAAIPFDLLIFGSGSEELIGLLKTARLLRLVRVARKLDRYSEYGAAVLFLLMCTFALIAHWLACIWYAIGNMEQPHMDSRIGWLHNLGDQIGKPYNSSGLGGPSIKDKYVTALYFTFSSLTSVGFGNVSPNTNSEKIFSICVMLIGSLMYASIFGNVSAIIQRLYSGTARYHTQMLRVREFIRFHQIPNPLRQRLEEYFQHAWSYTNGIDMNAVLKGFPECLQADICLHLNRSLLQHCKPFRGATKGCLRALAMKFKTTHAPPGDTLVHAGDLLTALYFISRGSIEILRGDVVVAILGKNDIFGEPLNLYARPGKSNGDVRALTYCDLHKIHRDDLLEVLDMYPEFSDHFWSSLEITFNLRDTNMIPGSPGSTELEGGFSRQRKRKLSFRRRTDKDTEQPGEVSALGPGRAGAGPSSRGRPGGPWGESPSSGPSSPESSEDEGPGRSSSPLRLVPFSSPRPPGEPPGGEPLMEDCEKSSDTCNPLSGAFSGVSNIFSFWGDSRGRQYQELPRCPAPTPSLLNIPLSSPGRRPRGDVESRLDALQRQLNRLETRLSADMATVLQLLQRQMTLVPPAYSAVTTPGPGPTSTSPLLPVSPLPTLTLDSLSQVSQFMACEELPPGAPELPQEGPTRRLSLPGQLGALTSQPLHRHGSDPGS

SMILES | hERG current change (%, negative = inhibition) at 10uM [%]
O=C(O)C(=O)O.OCCN(Cc1ccccc1)Cc1ccccc1O | 5.17
CCOC(=O)C1(CC2CCCCO2)CCN(Cc2nccn2-c2cccc(C)c2)CC1 (centres unmarked) | 13.2
COc1ccc(S(=O)(=O)Nc2ccc3c(c2)n(C)c(=O)n3C)cc1C | 2.39
CC(=O)c1cccc(OCc2cc(C(=O)NC3CCN(Cc4ccccc4)CC3)no2)c1 | -62.9
COCC1CCN(Cc2nc(-c3ccc4c(c3)OCO4)no2)C1 (centres unmarked) | -17.1
CCNC(=S)NNC(=O)CCc1nc2cc(Cl)ccc2n(Cc2ccccc2)c1=O | -54.7
O=C1C=C(c2ccc(CO)cc2)C[C@@H](c2ccc3c(c2)OCO3)C1 | -44.3
CC(=O)Nc1ccc(C(=O)CN2C(=O)NC3(CCOc4ccccc43)C2=O)c(F)c1 (centres unmarked) | -20.5
Cc1cc(N2CCN(c3ccccc3)CC2)nc(NCc2ccccc2)n1 | 4.25
O=C(Nc1ccc(Cl)cc1)C(c1ccccc1)N1CCOCC1 (centres unmarked) | -27.6
COc1ccccc1-n1c(SCC(=O)Nc2cccc3ccccc23)nc(O)cc1=O | 5.56
CCOc1cc(Cl)c(S(=O)(=O)NCCCn2ccnc2)cc1Cl | -48.9
COc1ccc(-c2[nH]ncc2/C=N/NC(=O)c2cccc([N+](=O)[O-])c2)cc1OC | -62.1
CCCC(c1nnnn1CC(=O)OCC)N(Cc1cc2c(C)cc(C)cc2[nH]c1=O)C1CCCC1 (centres unmarked) | 22.1
N#CC(C#N)=NNc1ccc(S(=O)(=O)N2CCCC2)cc1 | -17.8
COc1ccc(NC(=O)CSc2nnc(CNc3ccc(C)cc3)n2C)cc1 | 25.2
Cn1nnnc1SCC(=O)Nc1nn(-c2ccccc2)nc1C(N)=O | -13.8
CN(C)CCP(=O)(c1ccccc1)c1ccccc1 | 13.4
COc1ccc(S(=O)(=O)N2CCN(CC(=O)Nc3cc(OC)cc(OC)c3)CC2)cc1 | -0.404
Cc1ccc(CN2C3=NC(=O)CN3c3ccccc32)cc1 | -5.41
O=C(O)c1cccnc1Cl | 10.7

SMILES | hERG current change (%, negative = inhibition) at 10uM [%]
Cc1cc(N2CCN(c3ccccc3)CC2)nc2ccccc12 | 3.04
COc1ccc(N2CCN(C(=O)COC(=O)c3ccc(-n4nc(C)cc4C)cc3)CC2)cc1 | -1.95
COc1cc(OC)cc(C(=O)N[C@H](C(=O)OCC(=O)Nc2cccc(F)c2)C(C)C)c1 | -5.55
O=C(Nc1cc(Cl)ccc1O)c1cc(-c2ccco2)on1 | 8.36
COc1ccccc1Nc1c2ccccc2nc2ccccc12 | -71
Cc1cc(C)c(C(N)=O)c(Nc2ccc3c(c2)OCCO3)n1 | 0.162
CCCCN(CCCC)Cc1cc2ccccc2c2c1COC2 | -54.6
CCOc1ccc(C(=O)N(C)C2CCS(=O)(=O)C2)cc1 (centres unmarked) | 18.3
CCCN(CCC)C(=O)C1CCN(c2ccc(S(=O)(=O)N3CCOCC3)cc2[N+](=O)[O-])CC1 | -22.4
CCCCn1c(=O)[nH]c(=O)c2c1nc(-c1ccc(-c3ccccc3)cc1)n2C | 20.2
Cn1c(=O)c(=O)n(C)c2cc(N3CCCCC3)c(NS(=O)(=O)c3ccc(Br)cc3)cc21 | -65.1
CCCc1ccc(OCC(O)CN2CCN(CCO)CC2)cc1.Cl (centres unmarked) | -13.7
CCc1ccc(NC(=O)CN(c2cc(C)cc(C)c2)S(=O)(=O)c2c(C)[nH]c(=O)[nH]c2=O)cc1 | -33.7
CCCN(CCC)CCCNC(=S)Nc1ccc2nc(N3CCN(C)CC3)cc(C)c2c1 | 8.86
O=S(=O)(c1cccc(S(=O)(=O)N2CCC(n3nnc4ccccc43)CC2)c1)N1CCCCC1 | -55.7
NNC(=S)NC1CCS(=O)(=O)C1 (centres unmarked) | 22.1
CCOC(=O)C(O)(c1ccc(NC(=O)c2ccc(Cl)c(Cl)c2)cc1)C(F)(F)F (centres unmarked) | -4.61
COC(=O)C(C)Sc1nc2c(c(=O)[nH]c(=O)n2C)n1CCC(C)C (centres unmarked) | -24.6
O=C(Nc1ccnn1C1CCN(Cc2cccc(F)c2F)CC1)C1CCCC1 | -23.2
Cc1ccc(-n2ncc3c2CC(C)(C)CC3NC(=O)CCCN2CCCC2=O)cc1 (centres unmarked) | -1.21
COc1ccc(/C(C)=N/NC(=O)c2nnn(-c3nonc3N)c2-c2ccccc2)cc1 | 19.8

SMILES | hERG current change (%, negative = inhibition) at 10uM [%]
Cc1cc(N2CCOCC2)n2cc(-c3ccc(F)cc3)nc2n1 | -69
O=c1c2ccccc2nc2n1CCC2 | 13.6
O=C(CNC(=O)c1ccco1)NCC(=O)OCc1ccc(C(=O)Oc2ccc(Cl)cc2)cc1 | 9.73
Cl.Clc1ccc(CN2C3=NCCCN3c3ccccc32)cc1Cl | -76.3
CCOCC(=O)Nc1c(C(=O)N2CCN(c3ncccn3)CC2)oc2ccccc12 | -21.4
COCc1cc(C)nc(SCC(=O)Nc2cccc(C)c2)c1C#N | 14.2
CCN1CCCC1CNC(=O)C(=O)Nc1cccc(OC)c1 (centres unmarked) | -1.67
CCOC(=O)NC(=O)COC(=O)c1ccc(O)cc1 | -6.29
CCOc1ccc(NC(=O)CSc2nc3ccccc3c(=O)n2CCCC(=O)N2CCCC2)cc1 | -23.8
CC(NCc1cccc(OCc2ccccc2)c1)C(O)c1ccccc1.Cl (centres unmarked) | -50.9
Cc1ccc(S(=O)(=O)NCC(=O)N(CC2CCCO2)C(C(=O)NC2CCCC2)C(C)C)cc1 (centres unmarked) | -1.47
Cc1cc(NC(=O)CSc2ccc3nnc(CCNS(=O)(=O)c4ccccc4)n3n2)no1 | 15.6
O=[N+]([O-])c1ccc(Sc2cccc3cccnc23)c([N+](=O)[O-])c1 | 16.6
C/C(=N\NC(=S)NCC(C)(C)C)c1cc(F)cc(F)c1O | 17.2
O=C(c1cc(-c2ccc(Cl)cc2)n(-c2ccc(Cl)cc2Cl)n1)N1CCOCC1 | -79.6
CCOC(=O)c1ccc(S(=O)(=O)NNC(=O)COc2cccc(C)c2)cc1 | 34.6
CCOC(=O)c1cnc(SCCN2CCOCC2)nc1N | 9.59
CCC1=NN2C(=N)/C(=C/c3cc(C)n(-c4ccccc4)c3C)C(=O)N=C2S1 | 16.2
C/C(=N/O)c1cc(C(C)(C)C)c(O)c(C(C)(C)C)c1 | 14.6
Cl.O=C(CCN1CCc2ccccc2CC1)c1ccc2c(c1)OCCO2 | -60.6

Reference: publication PMC4336329 (PLoS ONE, 2015)
